# Measured values from PubChem BioAssay (NCI).
# Compounds without any hit were thinned out: in the full panel of roughly 79,000, 15% have a hit. Values without a mark were called inactive. Calls of active or inactive are those of the source. Rule as the data show it: active = growth inhibition above about 70%; inactive = the rest.
# Assays:
# [1] = NCI Yeast Anticancer Drug Screen. Data for the rad52 strain (AID 147);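 also: 0% = growth of vehicle-treated control cultures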; details: S. cerevisiae rad52 mutant growth inhibition, hits give high values
# Method in brief: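 DNA repair-defective yeast; compound exposure; growth scored against vehicle controls.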
# [2] = NCI Yeast Anticancer Drug Screen. Data for the wt1 strain (AID 149);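 also: 0% = growth of vehicle-treated wt1 cultures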; details: S. cerevisiae wt1 strain (SPY 50644) growth inhibition, hits give high values
# Method in brief: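 Vehicle-normalised growth inhibition; strain wt1; compound exposure.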
# [3] = NCI Yeast Anticancer Drug Screen. Data for the rad50EPP+ strain (AID 151);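 also: 0% = growth of vehicle-treated control cultures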; details: S. cerevisiae rad50 mutant strain, hits give high values
# Method in brief: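 rad50EPP+ yeast treated with test compounds. Readout: growth vs vehicle control.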
# [4] = NCI Yeast Anticancer Drug Screen. Data for the mgt1 strain (AID 153); details: S. cerevisiae mgt1 mutant growth inhibition, hits give high values
# Method in brief: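 Growth inhibition relative to vehicle controls was scored for the mgt1 yeast strain after compound exposure.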
# [5] = NCI Yeast Anticancer Drug Screen. Data for the rad50 strain (AID 155);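 also: 0% = growth of vehicle-only cultures of the same strain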; details: S. cerevisiae rad50 strain growth inhibition, hits give high values
# Method in brief: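 A DNA repair-deficient yeast mutant serves as the test organism; compound-induced growth inhibition is calculated against vehicle-treated cells.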
# [6] = NCI Yeast Anticancer Drug Screen. Data for the mec2-1 strain (AID 157); details: S. cerevisiae mec2-1 strain, hits give high values
# Method in brief: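 Growth inhibition is read against vehicle-treated controls after compound exposure of the mec2-1 yeast strain, which is defective in DNA damage repair or cell cycle control.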
# [7] = NCI Yeast Anticancer Drug Screen. Data for the rad14 strain (AID 159);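 also: 0% = growth of vehicle-treated control cultures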; details: S. cerevisiae rad14 strain growth inhibition, hits give high values
# Method in brief: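 Vehicle-treated cultures served as the baseline for growth inhibition of a DNA repair-mutant yeast strain exposed to each compound.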
# [8] = NCI Yeast Anticancer Drug Screen. Data for the sgs1 mgt1 strain (AID 161);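 also: 0% = growth of cultures given vehicle only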; details: S. cerevisiae sgs1 mgt1 strain, hits give high values
# Method in brief: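 This yeast growth screen uses a strain with defined DNA-repair lesions; compound-treated growth is compared with vehicle-treated growth.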
# [9] = NCI Yeast Anticancer Drug Screen. Data for the CLN2oe strain (AID 163);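 also: 0% = growth of vehicle-only control cultures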; details: S. cerevisiae CLN2oe strain, hits give high values
# Method in brief: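 Compound-treated yeast; growth vs vehicle ctrl = % inhibition. Genetically altered strain (cell-cycle control).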
# [10] = NCI Yeast Anticancer Drug Screen. Data for the cln2 rad14 strain (AID 165);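 also: 0% = growth equal to vehicle treated cultures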; details: S. cerevisiae cln2 rad14 strain, hits give high values
# Method in brief: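 Growth inhibition, relative to vehicle-treated controls, is the read-out. The test organism is a yeast strain with defined genetic alterations, cln2 rad14.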
# [11] = NCI Yeast Anticancer Drug Screen. Data for the bub3 strain (AID 167); details: S. cerevisiae bub3 mutant strain, hits give high values
# Method in brief: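 Inhibition values come from growth of compound-treated mutant yeast normalised to vehicle-treated controls.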
# [12] = NCI Yeast Anticancer Drug Screen. Data for the wt2 strain (AID 169);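 also: 0% = growth of vehicle-treated yeast cultures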; details: S. cerevisiae wt2 strain growth inhibition, hits give high values
# Method in brief: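 Compound exposure of yeast; growth compared with vehicle controls; inhibition reported.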
# [13] = NCI Yeast Anticancer Drug Screen. Data for the sgs1 strain (AID 173);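 also: 0% = growth of vehicle-only control cultures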; details: S. cerevisiae sgs1 mutant, hits give high values
# Method in brief: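 Compounds applied to genetically altered yeast; growth compared with vehicle-treated cultures to give % inhibition.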
# [14] = NCI Yeast Anticancer Drug Screen. Data for the mlh1 rad18 strain (AID 175); details: S. cerevisiae mlh1 rad18 strain growth inhibition, hits give high values
# Method in brief: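 Cells of a genetically altered yeast strain, deficient in DNA damage repair, were treated with compound. Their growth was then compared with that of vehicle-treated cultures to give inhibition.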
# [15] = NCI Yeast Anticancer Drug Screen. Data for the rad18 strain (AID 177); details: S. cerevisiae rad18 mutant growth inhibition, hits give high values
# Method in brief: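 Compounds are applied to a repair-deficient yeast strain, and growth is compared with that of vehicle-treated cultures to give percent inhibition.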
# [16] = NCI Yeast Anticancer Drug Screen. Data for the mlh1 strain (AID 171);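 also: 0% = growth of vehicle-treated control cultures of the same strain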; details: S. cerevisiae mlh1 strain growth inhibition, hits give high values
# Method in brief: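 Compounds are applied to a genetically altered yeast strain, and its growth is compared with that of vehicle-treated cultures to give percent inhibition.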
# [17] = at 5.0 µM (retest, dose inferred, filed as 0.5)
# [18] = at 50.0 µM (retest, dose inferred, filed as 5.0)
smiles,measurement,setting,value
Nc1ccc(F)cc1S,growth inhibition,[1]; at 1.2 µM,-2%
same,growth inhibition,[1]; at 3.7 µM,-15%
same,growth inhibition,[1]; at 11.0 µM,-11%
same,growth inhibition,[1]; at 33.0 µM,60%
same,growth inhibition,[1]; at 100.0 µM,98% (active)
same,growth inhibition,[2]; at 1.2 µM,-7%
same,growth inhibition,[2]; at 3.7 µM,1%
same,growth inhibition,[2]; at 11.0 µM,6%
same,growth inhibition,[2]; at 33.0 µM,92% (active)
same,growth inhibition,[2]; at 100.0 µM,99% (active)
same,growth inhibition,[3]; at 1.2 µM,-19%
same,growth inhibition,[3]; at 3.7 µM,-19%
same,growth inhibition,[3]; at 11.0 µM,-37%
same,growth inhibition,[3]; at 33.0 µM,55%
same,growth inhibition,[3]; at 100.0 µM,97% (active)
same,growth inhibition,[4]; at 1.2 µM,-15%
same,growth inhibition,[4]; at 3.7 µM,-20%
same,growth inhibition,[4]; at 11.0 µM,12%
same,growth inhibition,[4]; at 33.0 µM,92% (active)
same,growth inhibition,[4]; at 100.0 µM,98% (active)
same,growth inhibition,[5]; at 1.2 µM,-23%
same,growth inhibition,[5]; at 3.7 µM,-40%
same,growth inhibition,[5]; [17],16%
same,growth inhibition,[5]; at 11.0 µM,-14%
same,growth inhibition,[5]; at 33.0 µM,61%
same,growth inhibition,[5]; [18],91% (active)
same,growth inhibition,[5]; at 50.0 µM,51.1%
same,growth inhibition,[5]; at 100.0 µM,98% (active)
same,growth inhibition,[6]; at 1.2 µM,-16%
same,growth inhibition,[6]; at 3.7 µM,-15%
same,growth inhibition,[6]; [17],9%
same,growth inhibition,[6]; at 11.0 µM,8%
same,growth inhibition,[6]; at 33.0 µM,81% (active)
same,growth inhibition,[6]; [18],99% (active)
same,growth inhibition,[6]; at 50.0 µM,85.8% (active)
same,growth inhibition,[6]; at 100.0 µM,98% (active)
same,growth inhibition,[7]; at 1.2 µM,-32%
same,growth inhibition,[7]; at 3.7 µM,-18%
same,growth inhibition,[7]; at 11.0 µM,-14%
same,growth inhibition,[7]; at 33.0 µM,70% (active)
same,growth inhibition,[7]; at 100.0 µM,97% (active)
same,growth inhibition,[8]; [17],31%
same,growth inhibition,[8]; [18],100% (active)
same,growth inhibition,[8]; at 50.0 µM,80.5% (active)
same,growth inhibition,[9]; at 1.2 µM,-70%
same,growth inhibition,[9]; at 3.7 µM,-50%
same,growth inhibition,[9]; at 11.0 µM,-24%
same,growth inhibition,[9]; at 33.0 µM,43%
same,growth inhibition,[9]; at 100.0 µM,94% (active)
same,growth inhibition,[10]; [17],46%
same,growth inhibition,[10]; [18],88% (active)
same,growth inhibition,[10]; at 50.0 µM,85.4% (active)
same,growth inhibition,[11]; at 1.2 µM,-33%
same,growth inhibition,[11]; at 3.7 µM,-15%
same,growth inhibition,[11]; [17],61%
same,growth inhibition,[11]; at 11.0 µM,18%
same,growth inhibition,[11]; at 33.0 µM,73% (active)
same,growth inhibition,[11]; [18],99% (active)
same,growth inhibition,[11]; at 50.0 µM,87.5% (active)
same,growth inhibition,[11]; at 100.0 µM,98% (active)
same,growth inhibition,[12]; at 1.2 µM,4%
same,growth inhibition,[12]; at 3.7 µM,-8%
same,growth inhibition,[12]; at 11.0 µM,56%
same,growth inhibition,[12]; at 33.0 µM,95% (active)
same,growth inhibition,[12]; at 100.0 µM,98% (active)
same,growth inhibition,[13]; at 1.2 µM,-16%
same,growth inhibition,[13]; at 3.7 µM,-24%
same,growth inhibition,[13]; at 11.0 µM,-14%
same,growth inhibition,[13]; at 33.0 µM,46%
same,growth inhibition,[13]; at 100.0 µM,97% (active)
same,growth inhibition,[14]; [17],15%
same,growth inhibition,[14]; [18],76% (active)
same,growth inhibition,[14]; at 50.0 µM,89.3% (active)
same,growth inhibition,[15]; at 1.2 µM,-28%
same,growth inhibition,[15]; at 3.7 µM,-30%
same,growth inhibition,[15]; at 11.0 µM,1%
same,growth inhibition,[15]; at 33.0 µM,71% (active)
same,growth inhibition,[15]; at 100.0 µM,97% (active)
CCN(CC)CCOc1cc(C)c2cc(Cc3ccccc3)ccc2n1,growth inhibition,[1]; at 1.2 µM,-1%
same,growth inhibition,[1]; at 3.7 µM,2%
same,growth inhibition,[1]; at 11.0 µM,2%
same,growth inhibition,[1]; at 33.0 µM,18%
same,growth inhibition,[1]; at 100.0 µM,82% (active)
same,growth inhibition,[2]; at 1.2 µM,0%
same,growth inhibition,[2]; at 3.7 µM,1%
same,growth inhibition,[2]; at 11.0 µM,-1%
same,growth inhibition,[2]; at 33.0 µM,3%
same,growth inhibition,[2]; at 100.0 µM,71% (active)
same,growth inhibition,[3]; at 1.2 µM,0%
same,growth inhibition,[3]; at 3.7 µM,0%
same,growth inhibition,[3]; at 11.0 µM,3%
same,growth inhibition,[3]; at 33.0 µM,7%
same,growth inhibition,[3]; at 100.0 µM,31%
same,growth inhibition,[4]; at 1.2 µM,2%
same,growth inhibition,[4]; at 3.7 µM,5%
same,growth inhibition,[4]; at 11.0 µM,10%
same,growth inhibition,[4]; at 33.0 µM,35%
same,growth inhibition,[4]; at 100.0 µM,98% (active)
same,growth inhibition,[5]; at 1.2 µM,-40%
same,growth inhibition,[5]; at 3.7 µM,-2%
same,growth inhibition,[5]; [17],7%
same,growth inhibition,[5]; at 11.0 µM,-1%
same,growth inhibition,[5]; at 33.0 µM,13%
same,growth inhibition,[5]; [18],57%
same,growth inhibition,[5]; at 50.0 µM,88.2% (active)
same,growth inhibition,[5]; at 100.0 µM,92% (active)
same,growth inhibition,[6]; at 1.2 µM,-2%
same,growth inhibition,[6]; at 3.7 µM,-3%
same,growth inhibition,[6]; [17],-2%
same,growth inhibition,[6]; at 11.0 µM,1%
same,growth inhibition,[6]; at 33.0 µM,17%
same,growth inhibition,[6]; [18],8%
same,growth inhibition,[6]; at 50.0 µM,82.7% (active)
same,growth inhibition,[6]; at 100.0 µM,84% (active)
same,growth inhibition,[7]; at 1.2 µM,4%
same,growth inhibition,[7]; at 3.7 µM,16%
same,growth inhibition,[7]; at 11.0 µM,25%
same,growth inhibition,[7]; at 33.0 µM,36%
same,growth inhibition,[7]; at 100.0 µM,99% (active)
same,growth inhibition,[8]; [17],5%
same,growth inhibition,[8]; [18],47%
same,growth inhibition,[8]; at 50.0 µM,96% (active)
same,growth inhibition,[9]; at 1.2 µM,-4%
same,growth inhibition,[9]; at 3.7 µM,-9%
same,growth inhibition,[9]; at 11.0 µM,0%
same,growth inhibition,[9]; at 33.0 µM,15%
same,growth inhibition,[9]; at 100.0 µM,52%
same,growth inhibition,[10]; [17],2%
same,growth inhibition,[10]; [18],-5%
same,growth inhibition,[10]; at 50.0 µM,53.9%
same,growth inhibition,[11]; at 1.2 µM,2%
same,growth inhibition,[11]; at 3.7 µM,1%
same,growth inhibition,[11]; [17],2%
same,growth inhibition,[11]; at 11.0 µM,9%
same,growth inhibition,[11]; at 33.0 µM,38%
same,growth inhibition,[11]; [18],13%
same,growth inhibition,[11]; at 50.0 µM,88.2% (active)
same,growth inhibition,[11]; at 100.0 µM,81% (active)
same,growth inhibition,[12]; at 1.2 µM,-1%
same,growth inhibition,[12]; at 3.7 µM,-2%
same,growth inhibition,[12]; at 11.0 µM,2%
same,growth inhibition,[12]; at 33.0 µM,13%
same,growth inhibition,[12]; at 100.0 µM,94% (active)
same,growth inhibition,[16]; at 1.2 µM,0%
same,growth inhibition,[16]; at 3.7 µM,1%
same,growth inhibition,[16]; at 11.0 µM,11%
same,growth inhibition,[16]; at 33.0 µM,28%
same,growth inhibition,[16]; at 100.0 µM,94% (active)
same,growth inhibition,[13]; at 1.2 µM,0%
same,growth inhibition,[13]; at 3.7 µM,3%
same,growth inhibition,[13]; at 11.0 µM,12%
same,growth inhibition,[13]; at 33.0 µM,35%
same,growth inhibition,[13]; at 100.0 µM,96% (active)
same,growth inhibition,[14]; [17],5%
same,growth inhibition,[14]; [18],28%
same,growth inhibition,[14]; at 50.0 µM,96% (active)
same,growth inhibition,[15]; at 1.2 µM,3%
same,growth inhibition,[15]; at 3.7 µM,15%
same,growth inhibition,[15]; at 11.0 µM,28%
same,growth inhibition,[15]; at 33.0 µM,65%
same,growth inhibition,[15]; at 100.0 µM,99% (active)
